# Test results published in publication PMC8384837, “Expanding the binding specificity for RNA recognition by a PUF domain”.
# Molecular target: PUM1 PUF domain R7-KYK (Homo sapiens, UniProt Q14671 828-1176, S1079K;N1080Y;E1083K)
# Assay: yeast three-hybrid, YBZ-1, SC-Leu-His + 0.5 mM 3-AT, 4 days
# Conditions: tags: N-Gal4 AD-HA kept; label: inside an RPR1-promoter hybrid RNA with tandem MS2 sites; ssRNA
# How it was run: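 Pumilio-1 PUF domain libraries, randomized (NNK) at the three base-contacting residues of each repeat, were co-expressed with matching RNA elements from a centromeric plasmid in strain YBZ-1 (LexA–MS2 coat fusion, HIS3 reporter). Transformants were plated on SC-Leu (input) and SC-Leu-His + 0.5 mM 3-AT (selection) for four days, and repeat regions were PCR-amplified and Illumina-sequenced. The interaction score is the log2 change in variant frequency from input to selection, with pseudocount 1 where absent.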
# PUM1 PUF domain R7-KYK, sequence (Q14671 828-1176 S1079K/N1080Y/E1083K): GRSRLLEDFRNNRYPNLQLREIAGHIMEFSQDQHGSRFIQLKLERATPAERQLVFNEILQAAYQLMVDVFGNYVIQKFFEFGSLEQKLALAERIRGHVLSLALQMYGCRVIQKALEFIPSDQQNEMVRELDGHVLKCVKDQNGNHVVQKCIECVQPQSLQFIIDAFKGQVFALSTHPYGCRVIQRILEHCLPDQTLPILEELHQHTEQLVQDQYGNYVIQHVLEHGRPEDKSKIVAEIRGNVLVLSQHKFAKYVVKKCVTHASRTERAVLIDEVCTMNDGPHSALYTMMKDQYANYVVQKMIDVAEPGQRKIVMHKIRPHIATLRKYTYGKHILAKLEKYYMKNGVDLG
row,Sequence,binding signal
1,GGCUAGAACUAGUGGAUCCCCCGGCGCCCGGCGGCUCGAGCCCGGGUAAGUGUAAAUAGUCUGCAUGCCGCCGGGCGCCAUGCCUGCAGGUCGACUCUAGAAAACAUG,2.18 log2 enrichment (interaction score)
2,GGCUAGAACUAGUGGAUCCCCCGGCGCCCGGCGGCUCGAGCCCGGGUAAGUAUAAAUAGUCUGCAUGCCGCCGGGCGCCAUGCCUGCAGGUCGACUCUAGAAAACAUG,4.11 log2 enrichment (interaction score)
3,GGCUAGAACUAGUGGAUCCCCCGGCGCCCGGCGGCUCGAGCCCGGGUAAGUCUAAAUAGUCUGCAUGCCGCCGGGCGCCAUGCCUGCAGGUCGACUCUAGAAAACAUG,5.83 log2 enrichment (interaction score)
